The record followed here is PubChem BioAssay AID488969 (Vanderbilt High Throughput Screening Facility, 2010).

Whole data set: some 110,000 compounds, median “z-score” near -0.1, cut for the highest 2% near 2. This is one part of a sample in which the highest values are shown more often than they occur. Activity calls are given as the source filed them.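 The calls were made as follows: active = z-score in the third read window above 3 or below -3; inactive = the rest.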

Chain of Metabotropic glutamate receptor 8 (Rattus norvegicus) (P70579 whole entry, looked up): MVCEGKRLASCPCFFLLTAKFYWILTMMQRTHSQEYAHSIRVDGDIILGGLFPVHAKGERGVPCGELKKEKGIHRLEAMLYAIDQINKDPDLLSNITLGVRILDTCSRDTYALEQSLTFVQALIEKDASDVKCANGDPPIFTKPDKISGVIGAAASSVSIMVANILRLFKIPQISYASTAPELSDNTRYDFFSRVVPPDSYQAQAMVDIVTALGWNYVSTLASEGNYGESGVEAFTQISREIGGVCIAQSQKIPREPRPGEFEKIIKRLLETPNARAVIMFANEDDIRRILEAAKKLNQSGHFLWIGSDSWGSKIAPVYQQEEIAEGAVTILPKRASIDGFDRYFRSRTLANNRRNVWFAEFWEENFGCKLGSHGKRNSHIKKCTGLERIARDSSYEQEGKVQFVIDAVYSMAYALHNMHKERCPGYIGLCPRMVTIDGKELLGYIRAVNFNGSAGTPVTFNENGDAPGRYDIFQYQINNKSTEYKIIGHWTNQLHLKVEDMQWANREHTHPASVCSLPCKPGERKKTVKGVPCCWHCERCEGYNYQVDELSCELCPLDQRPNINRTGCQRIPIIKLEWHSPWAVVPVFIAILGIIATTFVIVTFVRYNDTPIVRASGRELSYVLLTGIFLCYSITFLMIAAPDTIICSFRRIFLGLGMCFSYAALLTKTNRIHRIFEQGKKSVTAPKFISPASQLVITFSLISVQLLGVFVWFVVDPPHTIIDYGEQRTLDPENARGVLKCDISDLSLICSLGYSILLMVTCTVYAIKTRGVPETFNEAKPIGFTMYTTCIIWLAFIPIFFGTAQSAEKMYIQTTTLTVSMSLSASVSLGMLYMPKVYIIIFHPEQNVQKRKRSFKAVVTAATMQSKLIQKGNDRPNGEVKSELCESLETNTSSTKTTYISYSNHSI

This assay has as its target Metabotropic glutamate receptor 8 (Rattus norvegicus) (UniProt P70579). Briefly: rat mGluR8 modulators via GIRK flux, primary screen, cell-based, thallium flux, HTS (AID 488969). The note with it: HEK293 rat mGluR8, GIRK (G protein-gated inwardly rectifying potassium channel) thallium flux, FluoZin2; at 10 µM; stronger effect = higher value; submaximal glutamate (EC20) added with thallium.
`CC(C)(C)C(=O)Nc1cccc(C(=O)c2cccc(NC(=O)C(C)(C)C)c2)c1` displayed a z-score of -0.249.
The value for `COc1ccccc1-n1c(=O)[nH]c2c(C(N)=O)nc(C3CCCCC3)nc21` was -0.356.
`CC(=O)N1CCN=C1SCc1ccc(F)cc1` yielded a z-score of 0.0688.
`CCn1c(SCc2nc3sc(C(=O)O)c(C)c3c(=O)[nH]2)nc2ccccc21` displayed a z-score of -0.449.
With `Cc1[nH]n(-c2cccc3ccccc23)c(=O)c1/C=N/c1sc2c(c1C#N)CCC2` the figure was 8.05 (active); with `CCOC(=O)CSc1nc2ccccc2c(=O)n1C1CCCC1`, 0.684; with `O=C(c1ccccc1[N+](=O)[O-])N1CCC(Cc2ccccc2)CC1`, -0.0322.
With `Cc1ccc(CNC(=O)C(=O)NCCC2=CCCCC2)cc1` the figure was -0.102; with `CCOC(=O)COc1ccc(S(=O)(=O)Nc2ccc(C)cc2)cc1`, -0.352.
The value for `CCCOc1ccc(N2C(=O)CC(N3CCN(c4ccccc4OC)CC3)C2=O)cc1` (stereo not given) was -0.446; that for `CCN(CC)CCNC(=O)c1c(C)n(-c2ccccc2)c2cc(Br)c(OC)cc12` was 2.84; that for `COC(=O)CC1COc2ccccc2N1C(=O)c1ccc(C(C)(C)C)cc1` (stereo not given) was -0.191.
In the case of `CCC(C)N=C1SCC(C)(/C=N/O)S1` (stereo not given), the z-score is -0.0708.
With `O=c1c2ccccc2[nH]c(=S)n1C1CCCCC1` the figure was 12.5 (active); with `COc1cc(C(=O)OCC(=O)c2c[nH]c3ccccc23)ccc1OCC(=O)N1CCOCC1`, 0.0746.
With `CCOc1cccc(-c2cc(-c3n[nH]c(=S)n3CC)c3ccccc3n2)c1` the figure was 2.09; with `O=C(NCc1nnc(SCC(=O)N2CCCCCC2)o1)c1ccco1`, -0.474; with `CS(=O)(=O)N(CC(=O)NCc1ccco1)c1ccc(Cl)c(C(F)(F)F)c1`, 4.31 (active).
The value for `Clc1cccc(/C=N/Nc2nc(Cl)nc3ccccc23)c1` was -0.0962.
`COc1ccc2nc(SCC(=O)O)nc(C)c2c1` showed a z-score of -0.216.
The value for `Cc1ccc(N2C(=O)c3ccccc3C2Nc2ccccc2)nc1` (stereo not given) was -0.424; that for `O=C(CSc1nnc(-c2ccccn2)n1Cc1ccco1)c1ccccc1` was 1.88; that for `O=C(CCSc1ccccc1)Nc1nccs1` was 0.115.
As for `O=C(Nc1cccc2ccccc12)c1ccccc1NS(=O)(=O)c1cccc2cccnc12`, the z-score was -0.0553.
With `O=C(N=Nc1c(O)n(Cc2ccccc2)c2ccccc12)c1ccc(O)cc1` the figure was -0.143.
Turning to `O=C(CSc1ncnc2c1cnn2CCc1ccccc1)Nc1cccc(C(F)(F)F)c1`, the z-score was -0.203.
With `CC(C)C(=O)NC(C)C(c1cccs1)N1CCN(C)CC1` (stereo not given) the figure was 0.199.
The value for `O=C(Cn1cnc2c(nnn2Cc2ccc(F)cc2)c1=O)N1CCCCC1` was 0.251.
As for `CCOC(=O)C(NC(=O)CC)(Nc1nc2c(s1)CCCC2)C(F)(F)F` (stereo not given), the z-score amounted to -0.0129.
The value for `CCC1(c2ccc(Cl)cc2)NC(=S)N(c2ccccc2)N1` (stereo not given) was 4.78 (active); that for `Cc1ccc(-c2nc3ncccn3c2NC(=O)C2CC2)cc1` was 0.268; that for `CC(C)COP(=O)(c1ccc(N(C)C)cc1)C(O)c1ccccn1` (stereo not given) was 0.147.
The value for `CCOC(=O)C1CCN(c2c(Nc3ccc4c(c3)OCCO4)c(=O)c2=O)CC1` was -0.277.
Take `Cc1ccc(C)c(NC(=S)NNC(=O)c2csc(C)c2C)c1`: the z-score came out at 2.09.
With `Cc1ccc(-c2nnc(SCC(=O)N3CCN(c4ccccc4)CC3)o2)cc1` the figure was -1.07; with `Cc1cccc(NC(=O)CN2C(=O)S/C(=C\c3cc(C)n(C)c3C)C2=O)c1`, 0.326; with `COC(=O)Nc1sc(C(=O)N(C)C)c(C)c1C(=O)OC`, 0.175.
The value for `CCn1c(C)c(C2=CCN(S(=O)(=O)c3ccc(C)cc3)CC2)c2ccccc21` was 0.0891; that for `CCCc1nc2oc3c(NCCN(C)C)ncnc3c2c2c1CCCC2` was 0.466; that for `Cc1ccc(C(=O)O)cc1S(=O)(=O)N1CCC(C(=O)O)CC1` was 0.299.
As to `Cc1c(C(=O)NCc2cccnc2)oc2ccc(S(=O)(=O)N3CCC4(CC3)OCCO4)cc12`, the z-score was 5.95 (active).
The value for `Cc1ccc(CNC(=O)c2ccccc2NS(C)(=O)=O)cc1` was -0.309.
With `CC(C)n1c2ccccc2c2nc3ccccc3nc21` the figure was -0.47; with `Cc1cccc(C)c1NC1=NC(=S)N(c2ccccc2)C12CCOC(C)(C)C2` (stereo not given), 0.847; with `C=CCN(CC=C)C(=S)NC(=O)/C=C/c1ccc(C)cc1`, 4.57 (active).
With `CCOC(=O)c1cc(NC(=O)COc2ccc([N+](=O)[O-])cc2)cc(C(=O)OCC)c1`, the z-score is -0.0752.
With `CC(=O)c1ccc(NC(=S)N2CC(C)CC(C)C2)cc1` (stereo not given) the figure was -0.208; with `CC(C)(C)C1CCC2(CC1)Nc1cccc3cccc(c13)N2`, 4.88 (active); with `O=C(Nc1cccc(Cl)c1)Nc1cccc(Cl)c1`, 0.0262.
`Cc1cccc(NC(=O)C2Cc3ccccc3CN2C(=O)OCc2ccccc2)c1C` (stereo not given) gave a z-score of -0.188.
Compound `CC(C)(C)c1ccc(-c2nc(-c3ccncc3)no2)cc1` showed a z-score of -0.17.
The value for `Cc1ccc(NC(=O)CCn2cnc3cc(C)c(C)cc32)cc1` was -0.642; that for `O=C(Nc1nnc(C(F)(F)F)s1)C1COc2ccccc2O1` (stereo not given) was -0.109; that for `CC(C)(C)c1ccc(C(=O)NC(=S)Nn2cnnc2)cc1` was 3.11 (active).
The value for `CSc1nc2ccccc2cc1/C=C(\C#N)c1ccccc1` was 0.0152; that for `CCOC(=O)C(C)On1c(-c2cccc(Cl)c2)nc2ccc([N+](=O)[O-])cc21` (stereo not given) was 0.66; that for `CCN(CC)CC(O)COCCC12CC3CC(CC(C3)C1)C2` (stereo not given) was 3.04 (active).
With `COc1cc(CNc2ccc(N3CCCC3)cc2)ccc1OCc1ccccc1F` the figure was -0.289; with `O=C(CN1CCOCCOCCOCCOCC1)Nc1ccccc1`, 0.356.
The compound `COc1ccccc1CNC(=O)/C=C/c1cc2c(cc1Br)OCO2` registered a z-score of -0.0108.
